Results on one compound are retold here after PubChem BioAssay (EPA / NIEHS).

Inconclusive results are not listed. Calls of active or inactive are those of the source. How the source made its calls, unless noted: active means hit-call score of the fitted dose curve at least 0.9, where 1 is the maximum; inactive means score below 0.9.

A short description of assay [1]: CCTE_Shafer_MEA_dev_firing_rate_mean: CCTE's Neural Network Formation Assay for Mean Firing Rate, Shafer Lab (AID 2284031). In outline:
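Steps: seed rat cortical cells (1.5 x 10^5/well) with laminin on PEI-coated MEA; dose day 0; record DIV 5/7/9/12, full media and compound exchange after DIV 5 and 9 recordings; compute well-mean firing rate AUC.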

Assay [2] can be described thus: CCTE_Shafer_MEA_dev_per_burst_spike_percent: CCTE's Neural Network Formation Assay for Percent of Spikes in a Burst, Shafer Lab (AID 2284032). The procedure, abridged:
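Value is trapezoidal AUC over recordings on days 5, 7, 9 and 12 of the well-mean fraction of spikes falling in single-electrode bursts; rat cortical cultures exposed continuously from plating, treatment renewed DIV 5 and 9, fitted downward against DMSO.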

The nature of assay [3]: CCTE_Shafer_MEA_dev_active_electrodes_number: CCTE's Neural Network Formation Assay for Number of Active Electrodes, Shafer Lab (AID 2284040; active means hit-call score of the fitted dose curve at least 0.9, where 1 is the maximum). The procedure, abridged:
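Counts electrodes per well firing at least 5 spikes/min, recorded on days 5, 7, 9 and 12 in rat cortical cultures dosed continuously from plating (treatment refreshed DIV 5, 9). Value is the area under the curve over recordings, fitted downward relative to DMSO.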

A short description of assay [4]: CCTE_Shafer_MEA_dev_bursting_electrodes_number: CCTE's Neural Network Formation Assay for Number of Bursting Electrodes, Shafer Lab (AID 2284043; active means hit-call score of the fitted dose curve at least 0.9, where 1 is the maximum). The procedure, abridged:
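Counted: electrodes with burst rate ≥1 per 2 min in each well. Cells: primary rat cortex, 1.5 x 10^5/well, on 16-electrode MEA wells. Exposure: DIV 0–12, compound renewed DIV 5 and 9. Recording days 5, 7, 9, 12; AUC vs DMSO baseline.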

A short description of assay [5]: CCTE_Shafer_MEA_dev_per_burst_interspike_interval: CCTE's Neural Network Formation Assay for Burst Interspike Interval, Shafer Lab (AID 2284044). The procedure, abridged: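 Neurons from rat cortex plated onto PEI-coated MEA wells with laminin […] at 1.5 x 10^5 cells/well, then treated from day 0. Media and compound fully replaced on DIV 5 and 9. Extracellular spontaneous firing recorded four times; interspike interval per burst summarised as AUC.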

Assay [6] can be described thus: CCTE_Shafer_MEA_dev_burst_duration_mean: CCTE's Neural Network Formation Assay for Mean Burst Duration, Shafer Lab (AID 2284045). In outline:
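Network-formation assay in primary rat cortical neurons; treatment spans twelve days of development. Mean burst duration per well is integrated by trapezoidal AUC and fitted in the loss-of-signal direction against DMSO baseline.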

Assay [7] can be described thus: CCTE_Shafer_MEA_dev_interburst_interval_mean: CCTE's Neural Network Formation Assay for Mean Interburst Interval, Shafer Lab (AID 2284046).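 Further: well-mean interburst interval of bursting electrodes as AUC over four recording days; curve fitted for decrease in interburst interval relative to DMSO.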 The procedure, abridged:
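Rat cortical neurons, 1.5 x 10^5 cells/well, 48-well MEA; compound from day 0 through DIV 12, media and treatment renewed DIV 5/9. Recordings DIV 5, 7, 9, 12; well-mean interburst interval → trapezoidal AUC, loss direction vs DMSO.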

Assay [8] in a line: CCTE_Shafer_MEA_dev_network_spike_number: CCTE's Neural Network Formation Assay for Number of Network Spikes, Shafer Lab (AID 2284048).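 Further: synchronized bursts across electrodes counted on days 5 7 9 12 and integrated as AUC.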 In outline:
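Extracellular recordings from 16-electrode wells track network formation in rat cortical cultures under continuous treatment from plating. The endpoint is network spike number, expressed as AUC across DIV 5–12 relative to DMSO vehicle.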

Assay [9] can be described thus: CCTE_Shafer_MEA_dev_network_spike_peak: CCTE's Neural Network Formation Assay for Mean Number of Electrodes in Network Spike, Shafer Lab (AID 2284049). The procedure, abridged: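 Continuous 12-day exposure of rat cortical cultures, starting at plating, on MEA plates. Endpoint: electrodes participating in network-spike peaks, AUC across DIV 5–12, DMSO as negative control.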

Assay [10] is described as follows: CCTE_Shafer_MEA_dev_spike_duration_mean: CCTE's Neural Network Formation Assay for Mean Spike Duration, Shafer Lab (AID 2284051).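 Further: mean network spike duration pooled as area under curve over DIV 5 to 12 recordings.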 In outline: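 Rat cortical primary cultures, 48-well MEA (16 electrodes/well); compound from plating, renewed DIV 5, 9. Network spike duration (AxIS adaptive detector) recorded DIV 5/7/9/12, combined as trapezoidal AUC; loss direction vs DMSO.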

The nature of assay [11]: CCTE_Shafer_MEA_dev_per_network_spike_spike_number_mean: CCTE's Neural Network Formation Assay for Mean Number of Spikes in a Network Spike, Shafer Lab (AID 2284053). The procedure, abridged:
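Rat cortical primary cultures on 48-well MEA; compound from day 0, re-dosed with full media change DIV 5, 9. Recorded DIV 5, 7, 9, 12; spikes in 0.05 s window at network-spike peak ÷ total network spikes; AUC; loss vs DMSO.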

Assay [12] can be described thus: CCTE_Shafer_MEA_dev_per_network_spike_spike_percent: CCTE's Neural Network Formation Assay for Percent of Spikes in a Network Spike, Shafer Lab (AID 2284054). In outline:
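Developing networks of rat cortical neurons are dosed at day 0 and recorded extracellularly four times up to day 12. The endpoint is the area under the curve of percent spikes in network spikes, fitted in the negative direction relative to DMSO.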

Assay [13] can be described thus: UKN5_HCS_SBAD2_cell_viability: Viability Assessment in the University of Konstanz (UKN) Leist Lab Neurite Outgrowth Assay in human iPSC-derived immature Dorsal Root Ganglia Neurons (UKN5) (AID 2284056). In outline: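 iPSC-derived immature peripheral neurons (SBAD2) seeded on Matrigel with CHIR99021, SU5402 and DAPT, dosed 1 h later for 24 h. Viability from Hoechst H-33342 and calcein-AM live staining, high-content imaging; bidirectional fit versus DMSO.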

Assay [14] can be described thus: CCTE_Shafer_MEA_dev_LDH: CCTE's Lactate Dehydrogenase Assay for Cytotoxicity in the Neural Network Formation Assay, Shafer Lab (AID 2284068; active means hit-call score of the fitted dose curve at least 0.9, where 1 is the maximum;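 further: exposure for twelve days from plating with re-dosing on DIV 5 and 9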). The procedure, abridged: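 Rat cortical primary neurons, MEA culture; dosing day 0–12, full medium plus compound exchange DIV 5, 9. Read-out: LDH enzyme activity, spectrophotometric. DMSO = negative control/baseline; signal loss → cytotoxicity.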

Assay [15] in a line: UKN5_HCS_SBAD2_neurite_outgrowth: University of Konstanz (UKN) Leist Lab Neurite Outgrowth Assay in human iPSC-derived immature Dorsal Root Ganglia Neurons (UKN5) (AID 2284070). The conditions noted are these: actives raise or lower the signal. The procedure, abridged: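 Thaw, seed on Matrigel (100.000 cells/cm2), dose 1 h later; at 23 h live-stain with H-33342 and calcein-AM for 60 min; image at 24 h. Neurite area fitted bidirectionally vs DMSO.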

Assay [16] can be described thus: CCTE_Shafer_MEA_dev_AB: CCTE's Alamar Blue Assay for Cytotoxicity in the Neural Network Formation Assay, Shafer Lab (AID 2284083; active means hit-call score of the fitted dose curve at least 0.9, where 1 is the maximum;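 further: resazurin reduction fluorescence as viability of cultured neurons; twelve days of exposure from plating with re-dosing on DIV 5 and 9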). In outline:
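Rat cortical primary cultures, 1.5 x 10^5 cells/well on MEA; continuous compound exposure over 12 days of network development, re-dosed with full medium change DIV 5 and 9. Alamar Blue fluorescence; loss of signal = cytotoxicity vs DMSO baseline.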
(The colour change of resazurin is a common sign of viable cells or microbes.)

The nature of assay [17]: CCTE_Shafer_MEA_dev_mutual_information_norm: CCTE's Neural Network Formation Assay for Mutual Information Normalization, Shafer Lab (AID 2284091). In outline:
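Exposure of primary rat cortical neurons began at plating and ran to DIV 12, with full media and treatment renewal after DIV 5 and 9 recordings. Mutual information AUC (DIV 5–12) was analysed for loss versus DMSO.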

Assay [18] in a line: CCTE_Shafer_MEA_dev_correlation_coefficient_mean: CCTE's Neural Network Formation Assay for Mean Correlation Coefficient, Shafer Lab (AID 2284093). In outline: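 Rat cortical cultures, 1.5 x 10^5 cells/well, dosed from day 0 for 12 days. Spontaneous spikes recorded DIV 5/7/9/12; electrode-pair correlation coefficients averaged, AUC taken. Fit in loss direction vs DMSO.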
Assay [19] in a line: UKN2_HCS_IMR90_neural_migration: University of Konstanz (UKN) Leist Lab Neural Crest Cell Migration Assay in human induced IMR90 Pluripotent Stem Cells (UKN2) (AID 2284204). The conditions noted are these: actives raise or lower the signal. In outline: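 Using a 96-well stopper format with PLO/laminin/fibronectin coating, neural crest cells from iPSC migrate in cytokine-supplemented N2-S medium; after 24 h, chemicals are applied for a further 24 h, then cells are imaged after dye staining.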

A short description of assay [20]: UKN4_HCS_LUHMES_neurite_outgrowth: University of Konstanz (UKN) Leist Lab Neurite Outgrowth Assay in human LUHMES cells (UKN4) (AID 2284206). To be noted: actives raise or lower the signal. In outline: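 Human LUHMES cells were differentiated for two days, replated and treated with chemicals for 24 h. Neurite outgrowth was quantified as calcein-stained neurite area by HCS imaging, fitted bidirectionally relative to DMSO.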

Assay [21] is described as follows: UKN4_HCS_LUHMES_cell_viability: Viability Assessment in the University of Konstanz (UKN) Leist Lab Neurite Outgrowth Assay in human LUHMES cells (UKN4) (AID 2284232). In outline: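 Cells switched to differentiation medium at day 0, replated on day 2 in medium lacking cAMP and GDNF, and compound-treated once attached. Live staining began 23.5 h later, imaging followed at 24 h.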

Assay [22] can be described thus: UKN2_HCS_IMR90_cell_viability: Viability Assessment in the University of Konstanz (UKN) Leist Lab Neural Crest Cell Migration Assay in human induced IMR90 Pluripotent Stem Cells (UKN2) (AID 2284233).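 Further: viability of neural crest cells differentiated from IMR90 iPSC measured by calcein-AM fluorescence imaging; cells exposed to compound for 24 h after a 24 h migration phase.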 The procedure, abridged:
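cMINC format, iPSC-derived neural crest (IMR90); 24 h migration (EGF/FGF, N2-S), then 24 h toxicant. Calcein-AM/H-33342 stain 30 min; fluorescence intensity by HCS; DMSO-normalised, bidirectional fitting.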

With `Brc1cc(Br)c(Oc2cc(Br)c(Br)cc2Br)cc1Br`, the result in assay [1], in assay [2], in assay [3], in assay [4], in [5] and in assay [6] was inactive. The call in assay [7], in assay [8], in [9], in assay [10], in assay [11] and in assay [12] was inactive. Moreover, the call in [13], in assay [15], in assay [16], in [17], in [18] and in assay [19] was inactive. Also, the call in [20], in assay [21] and in [22] was inactive. Besides, the half-maximal activity concentration (AC50) in assay [14] was 7.47 µM (active).

By AC50 is commonly meant the midpoint of the concentration-response curve, whichever way the signal moves.
